Compound activity deposited in PubChem BioAssay by National Center for Advancing Translational Sciences (NCATS).
A selection: hits, their analogues and other compounds. The true share with any hit is near 12%.
Pf growth 48h: P. falciparum growth inhibition at 48 hours (one generation). Potency, µM (titrated, usually from 28.7 µM), for inactives: at the highest dose activity change, negative = inhibition, hits mostly inhibitors. P. falciparum luciferase growth in erythrocytes, 48 h. 310,000 tested, 5.9% active; further: on the % scale 0 is the no-effect control and ±100 the full control effect
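Parasite viability was followed by luminescence of a genomically integrated firefly luciferase. Cultures held 0.1% parasitemia at 2% hematocrit (final), incubated under 5% CO2 at 37 C.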
Pf growth 96h: inhibits malaria parasite growth, 96 h; P. falciparum luciferase reporter growth, 96 h; Potency, µM (highest dose often 28.7 µM), for inactives: top-dose activity change, negative = inhibition, actives largely listed as inhibitors; 320,000 tested, 6.9% active; further: on the % scale 0 is the no-effect control and ±100 the full control effect
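Luminescence readout: decreased luciferase signal marks inhibited growth of reporter-expressing P. falciparum in infected red cells (2% hematocrit, 0.05% parasitemia final), exposed to compound two generations (96 h, 37 C, 5% CO2).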
SARS PLpro yeast: inhibitors of SARS-CoV papain-like protease in yeast; S. cerevisiae expressing SARS-CoV PLpro, growth rescue; 330,000 tested, 0.19% active; Potency, µM (top dose mostly 32.9 µM), inactives show top-dose activity, positive = growth rescue, usual class: activators; calls by dose curve; further: 0% is about no effect; nearly all actives have a fitted effect of over 55% in size
Sm TGR inh: inhibitors of Schistosoma mansoni thioredoxin glutathione reductase | Potency, µM (highest dose often 114 µM), inactives show at the top dose activity change, negative = inhibition, hits mostly inhibitors | purified TGR, DTNB reduction, TNB absorbance 405 nm | AID 485364 | 360,000 tested, 3% active; further: on the % scale 0 is the no-effect control and ±100 the full control effect; nearly all actives have a fitted effect of over 60% in size
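First, TGR (20 nM dispensed) and NADPH were mixed with compound. Second, a 15 min room-temperature incubation followed. Third, further NADPH and then DTNB were added to start the reaction. Finally, TNB absorbance was monitored kinetically.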
* = called active by the depositor; ! = not active in a repeat; [ ] = dose if it differs, or a comment. Unless noted, the call rests on the fitted dose curve; in most records, active means well fitted curve in the direction sought with a large enough effect; inconclusive means small, poorly fitted or top-dose-only effect, or another doubt; inactive means no such curve, though single readings can be large; an effect the other way counts as inactive or inconclusive. Potency means the concentration at half of the fitted maximal effect.

For COC(=O)c1cc(S(=O)(=O)N2CCCCC2)c[nH]1 the results were Pf growth 48h -6%, Pf growth 96h inconclusive, SARS PLpro yeast 6% and Sm TGR inh 4%.
For Cn1c(-c2cccc(OCc3ccccc3)c2)nc2c1c(=O)[nH]c(=O)n2Cc1ccccc1 the results were Pf growth 48h 18%, SARS PLpro yeast 2% and Sm TGR inh -12%.
Screening CCN1C(=O)[C@@H]2Cc3c([nH]c4ccccc34)C(c3cc(OC)c(OC)c(OC)c3)N2C1=S (stereo partly drawn) returned Pf growth 48h inconclusive, Pf growth 96h inconclusive, SARS PLpro yeast -1% and Sm TGR inh inconclusive.
Screening Cc1ccccc1NC(=O)CSc1ccc(-c2ccco2)nn1 returned Pf growth 48h 11%, Pf growth 96h inconclusive, SARS PLpro yeast 23% and Sm TGR inh -13%.
For Cc1ccc(NC(=O)CSc2ncc3c(n2)-c2ccccc2N(Cc2cccc(F)c2)S3(=O)=O)cc1F the results were Sm TGR inh 0%.
Screening COc1cc(NC(=O)CCc2c(C)nn(-c3ccc4nncn4n3)c2C)cc(OC)c1OC returned Sm TGR inh 6%.
For S=C(N/N=C/c1ccc2c(c1)OCO2)NC1CC2CCC1C2 (stereo not drawn) the results were Pf growth 48h 2.1µM*, Pf growth 96h 2.6µM*, SARS PLpro yeast 0% and Sm TGR inh 3%.
O=C(CSc1cccc2cccnc12)Nc1ccc(S(=O)(=O)N2CCOCC2)cc1 was read as Pf growth 48h 12µM*, Pf growth 96h -9%, SARS PLpro yeast -1% and Sm TGR inh -19%.
`CCc1ccccc1NC(=O)C1CCCN(c2nn3c(=O)cc(C)nc3s2)C1` (stereo not drawn) gave Pf growth 48h inconclusive, Pf growth 96h 10µM*, SARS PLpro yeast 4% and Sm TGR inh 8%.
Cc1cccnc1NCc1ccc(O)c2ncccc12 was read as Pf growth 48h inconclusive, Pf growth 96h 34%, SARS PLpro yeast inconclusive and Sm TGR inh 0.28µM*.
For COC(=O)c1ccc(N2C(=O)Cc3cc(OC)c(OC)cc3C2c2ccc(F)cc2)cc1 (stereo not drawn) the results were Sm TGR inh 4%.
Screening Cc1nc2ccccc2c(=O)n1/N=C/c1ccc([N+](=O)[O-])o1 returned Pf growth 48h 13µM*, Pf growth 96h 5.9µM*, SARS PLpro yeast -7% and Sm TGR inh 14µM*.
CCC(=O)Nc1nonc1-c1nc2ccccc2n1Cc1cccc2ccccc12 was read as Pf growth 48h inconclusive, Pf growth 96h 5.2µM*, SARS PLpro yeast 1% and Sm TGR inh -3%.
Screening CCC(=O)c1ccc(OCC(O)Cn2c(C)nc3ccccc32)cc1 (stereo not drawn) returned Pf growth 48h -3%, Pf growth 96h 14%, SARS PLpro yeast 1% and Sm TGR inh 6%.
`COCC(=O)N1CCC(Oc2ccc(C(=O)NCCCC3CCCC3)cc2)CC1` gave Pf growth 48h -1%, Pf growth 96h 7.4µM*, SARS PLpro yeast -4% and Sm TGR inh 2%.
CCOC(=O)c1ccc(N2CCN(c3ccccc3F)CC2)c(NC(=O)Nc2ccccc2)c1 was read as Pf growth 48h 13µM*, Pf growth 96h inconclusive, SARS PLpro yeast 29% and Sm TGR inh -1%.
COc1cc(C(=O)NC2CCN(Cc3ccccc3)CC2)cc(Cl)c1OC was read as Pf growth 48h inconclusive, Pf growth 96h inconclusive, SARS PLpro yeast -2% and Sm TGR inh -14%.
`COC(=O)C1CCCCN1C(=O)CCc1nnc(CCc2c[nH]c3ccccc23)o1` (stereo not drawn) gave Pf growth 48h inconclusive, Pf growth 96h inconclusive, SARS PLpro yeast 1% and Sm TGR inh 0%.
For CN1CCN(CC(O)c2ccccc2)CC1 (stereo not drawn) the results were Pf growth 48h 9%, Pf growth 96h 35%, SARS PLpro yeast 8% and Sm TGR inh 0%.
`N#Cc1ccsc1NC(=O)CCS(=O)(=O)c1ccccc1` gave Pf growth 48h -8%, Pf growth 96h inconclusive, SARS PLpro yeast 18% and Sm TGR inh 2.8µM*.
`Cc1c(N=C2N=C(NC(=O)NC(C)(C)C)c3ccccc32)c(=O)n(-c2ccccc2)n1C` gave Pf growth 48h 13µM*, Pf growth 96h inconclusive, SARS PLpro yeast 0% and Sm TGR inh -15%.
Screening CC(C)CC(=O)c1c[nH]c(C(=O)NCc2cccnc2)c1 returned Pf growth 48h 10µM*, Pf growth 96h inconclusive, SARS PLpro yeast -1% and Sm TGR inh 1%.
Screening Clc1ccc(-c2nc3nc4ccccc4nc3n2Cc2ccco2)cc1 returned Pf growth 48h -1%, Pf growth 96h inconclusive, SARS PLpro yeast -11% and Sm TGR inh 20µM*.
O=C(Cc1ccc(Cl)cc1)Nc1cccc(S(=O)(=O)N2CCCCC2)c1 was read as Pf growth 48h inconclusive, Pf growth 96h inconclusive, SARS PLpro yeast 0% and Sm TGR inh 1%.
CN(C)c1ccc(C2C=C(c3ccccc3)Nc3nnnn32)cc1 (stereo not drawn) was read as Sm TGR inh 1%.
`COc1ccc(/C=C/C(=O)CC(O)(c2ccccc2)C(F)(F)F)cc1` (stereo not drawn) gave Pf growth 48h 13µM*, Pf growth 96h inconclusive, SARS PLpro yeast -41% and Sm TGR inh -32%.
O=C(Nc1ccccc1)c1nc[nH]c1C(=O)NCc1ccccc1 was read as Pf growth 48h 0%, Pf growth 96h inconclusive, SARS PLpro yeast -4% and Sm TGR inh -10%.
`COC(=O)c1ccc(C2C(C(=O)c3cc4ccccc4o3)=C(O)C(=O)N2CCN2CCOCC2)cc1` (stereo not drawn) gave Pf growth 48h -12%, Pf growth 96h -20%, SARS PLpro yeast 1% and Sm TGR inh inconclusive.
For Cn1c(CC(=O)Nc2ccc(Cl)c(Cl)c2)n[nH]c1=S the results were Pf growth 48h -3%, Pf growth 96h 0.074µM*, SARS PLpro yeast 1% and Sm TGR inh 9%.
For Cc1ccc(C(=O)N2CCc3cc(CNC(=O)CSc4ccccc4)ccc32)cc1 the results were Sm TGR inh -5%.
Screening CN(c1ccccc1)S(=O)(=O)c1cccc(NC(=O)COc2cccc([N+](=O)[O-])c2)c1 returned Pf growth 48h 13µM*, Pf growth 96h -19%, SARS PLpro yeast 4% and Sm TGR inh -2%.
`COc1ccc(-c2cc(C(=O)Nc3ccc(C(N)=O)cc3)c3ccccc3n2)cc1OC` gave Pf growth 48h inconclusive, Pf growth 96h 3.7µM*, SARS PLpro yeast 4% and Sm TGR inh -12%.
For CC(C)c1ccc(CNc2n[nH]c(-c3ccco3)n2)cc1 the results were Sm TGR inh 2%.
O=C1OC2(CCCCC2)CC2=C1C1O[C@](CCCCN3C(=O)c4ccccc4C3=O)(Cc3ccccc31)O2 was read as Pf growth 48h 1.5µM*, Pf growth 96h inconclusive, SARS PLpro yeast 1%[6.58 µM] and Sm TGR inh inconclusive.
For CC(=O)c1cccc(Nc2cc(C)nc3ccccc23)c1 the results were Pf growth 48h 18%, Pf growth 96h -27%, SARS PLpro yeast 1% and Sm TGR inh 3%.
